From PubChem
Rows were chosen to be rich in hits. Some 1.5% of all compounds tested hit in one or more screens of this group.
MEX-5 binding – C. elegans MEX-5 TCR-2 RNA binding activity; MEX-5/FITC-TCR2 RNA binding, fluorescence polarization; hits give low values; activity score (negative = inhibition of binding), % at 10 µM; Q9XUB2; 300,000 tested, 0.38% active; AID 1832;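 active = inhibition past about -25% in most replicates, and total fluorescence under double the plate's negative control median, limit read from the data; inconclusive = replicates evenly split on the limit, or fluorescence at least double controls; inactive = too little inhibition in most replicates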;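 note: 0% = DMSO and -100% = 5 µM competing unlabeled TCR2 RNA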
E coli Lon inh – inhibitors of E. coli Lon protease; inhibition, % at 7.94 µM; purified E. coli Lon protease, fluorescence polarization; P0A9M0; 360,000 tested, 0.42% active; in the data active = inhibition above about 13%, passing the limit was not always enough;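 note: 0% = enzyme with probe and DMSO and 100% = no enzyme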
MCL1 BIM primary – MCL1-BIM-BH3 interaction inhibition (human); GST-MCL1 / FITC-Bim-BH3 fluorescence polarization; inhibition, % at 10.9 µM; 320,000 tested, 0.68% active;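 active = inhibition above the mean inhibition of all tested compounds plus 3 SD, set per campaign, cut at about 40% in these data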;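 note: 0% = DMSO wells and 100% = unlabeled Bim-BH3 peptide control; higher means more loss of mP so more displacement of Bim peptide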
Target sequence (Q07820 whole entry, looked up): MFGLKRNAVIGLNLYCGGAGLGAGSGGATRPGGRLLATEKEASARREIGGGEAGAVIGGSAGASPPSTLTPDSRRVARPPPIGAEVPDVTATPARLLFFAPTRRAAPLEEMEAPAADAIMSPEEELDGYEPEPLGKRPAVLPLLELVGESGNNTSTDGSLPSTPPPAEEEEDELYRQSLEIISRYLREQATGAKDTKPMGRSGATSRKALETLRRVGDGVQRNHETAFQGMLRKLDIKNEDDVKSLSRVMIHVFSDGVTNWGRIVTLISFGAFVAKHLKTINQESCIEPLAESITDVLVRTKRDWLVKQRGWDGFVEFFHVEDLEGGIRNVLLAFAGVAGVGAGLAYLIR
BCLXL inh – blocks human Bcl-xL binding to Bim BH3 peptide. Q07817. inhibition, % at 10.9 µM. GST-Bcl-xL / FITC-Bim BH3 peptide fluorescence polarization. 320,000 tested, 0.7% active;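 active = inhibition above the mean of all tested compounds plus 3 SD, cutoff set per campaign, cut at about 30% in these data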;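 note: 0% = DMSO wells and 100% = unlabeled Bim-BH3 peptide competitor; inhibitors lower millipolarization by displacing the labeled peptide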
GLD-1 RNA inh – GLD-1-TGE RNA interaction inhibition (C. elegans); purified GLD-1 + fluorescein TGE RNA, fluorescence polarization; AID 2280; inhibition, % at 5.96 µM; 320,000 tested, 0.44% active;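 active = percent inhibition above a per-plate cutoff, the plate mean of test compounds plus 3 SD, cut at about 30% in these data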;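 note: 0% = DMSO wells with GLD-1 and probe and 100% = wells lacking GLD-1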
EBV gp42 inh – inhibitors of Epstein-Barr virus glycoprotein 42; inhibition, % (tested at 21.74 µM); Q1HVG2; Fluorescence polarization binding assay, mP read-out; 220,000 tested, 0.42% active; AID 1085; in the data active = inhibition above about 50%
Bcl-xL conf – Bcl-xL (human) inhibition, MCL1 counter-screen confirmation; inhibition, % at 10.9 µM; GST-Bcl-xL / FITC-Bim BH3 peptide FP binding; 1,700 tested, 54% active; AID 2166; shares compounds with MCL1 BIM primary;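 active = inhibition above a cutoff equal to the mean inhibition of all tested compounds plus 3 SD, cut at about 30% in these data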;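 note: 0% = DMSO wells and 100% = unlabeled Bim BH3 control peptide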
MCL1 BIM confirm – MCL1-BIM-BH3 interaction inhibition, confirmation; GST-MCL1 / FITC-Bim-BH3 fluorescence polarization; shares compounds with MCL1 BIM primary; AID 2168; inhibition, % at 10.9 µM; 1,700 tested, 61% active;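 active = inhibition above the average of all tested compounds plus 3 SD, cut at about 40% in these data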;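 note: 0% = DMSO wells and 100% = unlabeled Bim-BH3 control peptide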
* hit, by the source's call.

Screening O=C(NNC1=Nc2cccc3cccc1c23)c1ccc(Br)cc1 returned MEX-5 binding -4.8, E coli Lon inh -28.7, MCL1 BIM primary 41.5*, BCLXL inh 27.7, GLD-1 RNA inh 13.9, EBV gp42 inh 60.2*, Bcl-xL conf 57.1* and MCL1 BIM confirm 80.5*.
`Cc1ccc(C(=O)Nc2nnc(CC(=O)N/N=C/c3ccncc3)s2)cc1` gave MEX-5 binding 0.6, E coli Lon inh 6.1, MCL1 BIM primary -1.4, BCLXL inh 1.2, GLD-1 RNA inh -4.7 and EBV gp42 inh 1.9.
For CCOc1ccc(N/C(=C(/C(Cl)=C(Cl)Cl)[N+](=O)[O-])n2cncn2)cc1 the results were MEX-5 binding -49.3*, MCL1 BIM primary 92.8*, BCLXL inh 91.8*, GLD-1 RNA inh 54.5*, EBV gp42 inh 27.8, Bcl-xL conf 120.8* and MCL1 BIM confirm 155.7*.
`c1coc(Cn2nnnc2CN2CCN(C3CCCC3)CC2)c1` gave MEX-5 binding -1.1, E coli Lon inh -1.4, MCL1 BIM primary 40.4*, BCLXL inh 4.5, GLD-1 RNA inh 4.9, EBV gp42 inh 7.3, Bcl-xL conf 5.9 and MCL1 BIM confirm 1.6.
CCOC(=O)c1ccc(N2C(=O)C3CC=CCC3C2=O)cc1 (configuration not stated) was read as MEX-5 binding -2.6, E coli Lon inh 5.6, MCL1 BIM primary -4.5, BCLXL inh -2.8, GLD-1 RNA inh -6.0 and EBV gp42 inh 0.8.
Screening COC(=O)c1c(NC(=O)COC(=O)CC(NC(C)=O)c2ccccc2)sc(C)c1C (configuration not stated) returned MEX-5 binding 0.3, E coli Lon inh 1.8, MCL1 BIM primary -2.4, BCLXL inh 4.3 and GLD-1 RNA inh 3.4.
CN(C(=O)NC1CCCCC1)[C@H]1C[C@H]2c3[nH]c4ccccc4c3CCN2C(=O)[C@H]1CO was read as E coli Lon inh -12.0.
CCCCN(C(=O)c1cccc(-n2cccc2)c1)c1c(N)n(CCC)c(=O)[nH]c1=O was read as MEX-5 binding -2.0, E coli Lon inh -19.9, MCL1 BIM primary 55.2*, BCLXL inh 2.3, GLD-1 RNA inh 4.5, Bcl-xL conf 11.4 and MCL1 BIM confirm 51.1*.
COc1ccccc1NC(=O)COC(=O)c1cc2c(s1)CCC2 was read as E coli Lon inh -3.4.
For CCOC(=O)C1CCN(C(=O)c2cc3c(=O)n4ccccc4nc3n2C)CC1 the results were MEX-5 binding -4.4, E coli Lon inh -4.4, MCL1 BIM primary 85.3*, BCLXL inh 67.3*, GLD-1 RNA inh 21.4, EBV gp42 inh -8.4, Bcl-xL conf -27.1 and MCL1 BIM confirm -31.3.
For CCC(=O)N1CCN(c2ccc(NC(=O)c3cccs3)cc2)CC1 the results were MEX-5 binding -2.0, E coli Lon inh 8.6, MCL1 BIM primary 42.5*, BCLXL inh 3.0, GLD-1 RNA inh 0.0, EBV gp42 inh -22.0, Bcl-xL conf 0.6 and MCL1 BIM confirm -5.5.
For Cc1c2ccccc2nc2ccccc12 the results were MEX-5 binding -0.2, E coli Lon inh -8.6, MCL1 BIM primary -0.6, BCLXL inh -2.0 and GLD-1 RNA inh -8.6.
Screening COCCCNC(=O)c1ccccc1Oc1ccccc1 returned MEX-5 binding -1.3, E coli Lon inh -4.2, MCL1 BIM primary -4.5, BCLXL inh 11.9, GLD-1 RNA inh -0.4 and EBV gp42 inh -14.2.
For COc1ccc(CNC(=O)CCCn2nc(C)c3c(C)n(-c4ccc(C)cc4)nc3c2=O)cc1 the results were MEX-5 binding 2.7, E coli Lon inh -4.7, MCL1 BIM primary -7.4, BCLXL inh -0.4 and GLD-1 RNA inh 0.9.
Screening Cc1ccc(-c2nc(-c3ccncc3)no2)cc1Cl returned MEX-5 binding 0.2, E coli Lon inh 6.9, MCL1 BIM primary 2.6, BCLXL inh 0.8 and GLD-1 RNA inh -2.9.
